Measured values from paper PMC4336329 (PLoS ONE, 2015).
Among all 310,000 compounds or so, about 14,000 (4.5%) showed an effect of 50% or more. The effect is printed as a negative number. The entries come from a sample that favours strong results as a whole.

target: human ether-à-go-go-related gene (hERG) potassium channel (human, UniProt Q12809); test: primary screen, population patch clamp on CHO cells stably expressing hERG; higher = less effect of the substance
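Further: peak tail current of the secondary pulse compared with the same well before compound.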

human ether-à-go-go-related gene (hERG) potassium channel, sequence (Q12809 whole entry, looked up): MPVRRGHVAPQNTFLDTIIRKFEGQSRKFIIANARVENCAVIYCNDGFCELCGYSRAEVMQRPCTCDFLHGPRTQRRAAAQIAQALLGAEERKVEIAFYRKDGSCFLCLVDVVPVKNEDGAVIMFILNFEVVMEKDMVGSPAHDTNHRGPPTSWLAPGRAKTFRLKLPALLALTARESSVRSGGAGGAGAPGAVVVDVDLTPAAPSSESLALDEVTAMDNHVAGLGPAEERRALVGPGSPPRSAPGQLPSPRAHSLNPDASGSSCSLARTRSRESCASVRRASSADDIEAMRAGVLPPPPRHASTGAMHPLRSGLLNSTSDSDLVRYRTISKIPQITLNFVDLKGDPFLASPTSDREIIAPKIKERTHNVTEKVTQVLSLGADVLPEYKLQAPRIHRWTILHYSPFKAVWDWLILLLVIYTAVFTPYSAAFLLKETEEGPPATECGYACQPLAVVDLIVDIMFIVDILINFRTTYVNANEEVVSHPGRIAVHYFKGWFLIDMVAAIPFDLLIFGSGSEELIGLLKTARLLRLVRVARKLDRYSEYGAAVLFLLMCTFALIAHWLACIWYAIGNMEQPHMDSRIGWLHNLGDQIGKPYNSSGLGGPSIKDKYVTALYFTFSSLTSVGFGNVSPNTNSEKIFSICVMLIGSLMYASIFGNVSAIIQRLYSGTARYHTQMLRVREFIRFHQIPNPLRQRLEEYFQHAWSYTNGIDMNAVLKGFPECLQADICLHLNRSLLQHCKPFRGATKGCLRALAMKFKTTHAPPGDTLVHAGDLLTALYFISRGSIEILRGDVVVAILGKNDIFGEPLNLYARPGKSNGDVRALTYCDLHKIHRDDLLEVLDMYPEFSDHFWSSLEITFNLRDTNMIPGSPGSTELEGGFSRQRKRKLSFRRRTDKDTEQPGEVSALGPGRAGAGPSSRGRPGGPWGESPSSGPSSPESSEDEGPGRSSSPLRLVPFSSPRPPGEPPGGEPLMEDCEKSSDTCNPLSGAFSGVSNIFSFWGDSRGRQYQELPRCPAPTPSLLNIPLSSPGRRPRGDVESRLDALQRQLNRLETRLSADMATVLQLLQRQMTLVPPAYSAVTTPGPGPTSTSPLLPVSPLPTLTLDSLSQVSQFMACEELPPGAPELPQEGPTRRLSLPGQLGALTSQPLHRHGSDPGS

Structure (SMILES)	hERG current change (%, negative = inhibition) at 10uM [%]
COc1ccccc1OCCNC(=O)c1ccc2c(c1)CCC2	-5.96
Cc1ccccc1Nc1nc(N)nc(COC(=O)C2CCCCC2)n1	8.35
CCOc1ccc(Nc2ccnc3cc(Cl)ccc23)cc1	-7.97
C/C(=N\NC(=O)c1cc(-c2ccc(Br)s2)[nH]n1)c1ccncc1	11.1
O=C(N/N=C/c1ccoc1)c1cc(Br)ccc1O	14.2
Cc1cccc(NC(=O)c2cc(C)nc3ccccc23)c1	14.7
Cc1ccc(NC(=O)C2CCCN2S(=O)(=O)c2ccc(-c3ccc(=O)[nH]n3)s2)c(C)c1 (stereo not shown)	-15.4
COc1ccc(N2CCN(CC(=O)Nc3ccccc3C(=O)NCc3ccccc3)CC2)cc1	-55.9
CCCCCCn1c(NCC)nc2c1c(=O)[nH]c(=O)n2C	-14.7
O=C(O)CN1CCc2ccccc2C1	21.3
O=C(Nc1ccc(Cl)cc1)N(C1=NCCC1)c1ccc(OC(F)F)cc1	-8.02
CN(C)CCOc1cc(Cl)cc(Cl)c1	7.27
CCCn1c(NC(=O)c2ccco2)nc2ccccc21	9.09
COc1cccc(NC(=S)N2CCC(NC(=O)c3ccco3)CC2)c1	-11
O=C(N/N=C/c1ccc([N+](=O)[O-])cc1)C(=O)N1CCCC1	13.5
N=c1c2c(-c3ccccc3)c(-c3ccccc3)oc2ncn1Cc1ccco1	0.861
N#Cc1ccc(Oc2ccc(C(F)(F)F)cc2NC(=O)c2ccc(F)cc2)cc1	-70.2
O=C(C1CCCN(Cc2ccncc2)C1)N1CCc2ccccc2C1.O=C(O)C(=O)O (stereo not shown)	-19.2
Cc1ccc(C(=O)NC(=S)Nc2ccc(N3CCOCC3)cc2)cc1C	-7.53
CC(=O)Nc1ccc(Nc2nnc(-c3ccc(C)c(S(=O)(=O)NCC4CCCO4)c3)c3ccccc23)cc1 (stereo not shown)	-5.1
COc1ccc(CCC(C)N2CCC(Oc3ccc(C(=O)N4CCCC4)cc3)CC2)cc1 (stereo not shown)	-65.4
O=C(NC1CCCC1)c1cc2nc(-c3ccccc3)cc(-c3ccccc3)n2n1	-23.3

Structure (SMILES)	hERG current change (%, negative = inhibition) at 10uM [%]
COc1ccc(NC(=O)COC(=O)c2c3c(nc4ccccc24)CCCC3)cc1Cl	9.73
Cc1ccccc1N(CC(=O)NCCSC1CCCCC1)S(=O)(=O)c1ccccc1	-16
CS(=O)(=O)N(CC(=O)NCc1cccnc1)C1CCCCC1	5.98
Cc1ccc(S(=O)(=O)/C(C#N)=C/c2c(Oc3ccc(Cl)cc3)nc3c(C)cccn3c2=O)cc1	19.3
Cc1nn(C(=O)CN2C(=O)c3ccccc3C2=O)c(C)c1Br	5.28
COc1ccc(-c2cc(C(=O)N3CCN(c4cccc(C)c4C)CC3)c3ccccc3n2)cc1OC	22.9
Cn1c(=O)c2c(ncn2CC(=O)N2CCN(c3ccccc3)CC2)n(C)c1=O	0.318
O=C(c1ccc(Cl)c(S(=O)(=O)N2CCCCCC2)c1)N1CCCC1	-38.9
S=C(Nc1ccc(Br)cc1Cl)NC1CCN(Cc2ccccc2)CC1	-2.37
Cc1ccc(-c2noc(CCC(=O)NCc3ccccc3CN3CCOCC3)n2)cc1	-36.5
CN(C)CCN(C(=O)c1ccc2ccccc2c1)c1nc2ccc(F)cc2s1.Cl	11.1
Cc1ccc(C)c(NS(=O)(=O)c2cc(C(=O)NCc3ccco3)ccc2C)c1	-52.3
CC(C)(C)c1ccc(C(=O)N2CCC(C(=O)NC3CC3)CC2)cc1	-2.74
CCOC(=O)C1CCCCN1Cc1cn[nH]c1-c1ccc(F)cc1F (stereo not shown)	1.06
C(=C\c1ccccc1)/CSc1nnc(-c2ccccc2)n1Cc1ccco1	-74.7
COc1ccc2oc(C(=O)N(C)Cc3ccc4c(c3)OCCO4)c(C)c2c1	-10.5
COC(=O)c1c(C)oc(C)c1S(=O)(=O)N1CCCCC1	9.1
COc1ccc(N(CC(=O)Nc2ccccc2C(=O)N2CCOCC2)S(=O)(=O)c2ccc(F)cc2)cc1	-44.6
Cc1ccc2nc(N(CCN(C)C)C(=O)c3ccc4ccccc4c3)sc2c1.Cl	15.9
Nc1c(C(=O)Nc2ccccc2)c2nc3ccccc3nc2n1CCCN1CCOCC1	18.7
O=C(c1cc(-c2ccccn2)nc2ccc(Cl)cc12)N1CCN(CCc2ccccc2)CC1	6.73
O=C(CC1Sc2ccccc2NC1=O)OCc1cc(=O)oc2cc(O)ccc12 (stereo not shown)	-51.7

Structure (SMILES)	hERG current change (%, negative = inhibition) at 10uM [%]
COc1cccc(N2CCN(CC(=O)Nc3ccccc3C(=O)NCc3ccccc3)CC2)c1	-60.9
CCOC(=O)N1CCN(C(=O)C2COc3ccccc3O2)CC1 (stereo not shown)	-2.28
NC(=O)c1cc([N+](=O)[O-])ccc1N1CCN(Cc2ccccc2)CC1	-41.8
CN1CC(C(=O)c2ccc(F)cc2)C(c2ccc(F)cc2)C1 (stereo not shown)	-30.2
CC(=O)c1cc(C#N)c(Oc2cc(C)cc(C)c2)nc1C	-4.94
CCn1c(CNC(=O)c2ccco2)nnc1SCC(=O)Nc1ccc(Br)cc1F	-54.8
CCc1ccc(OCC(=O)NNC(=O)c2cnccn2)c(Br)c1	-5.95
O=c1c2ccccc2nc(-c2ccccc2)n1-c1ccccc1O	16.1
CCc1ccc(CN2CCC(n3nccc3NC(=O)c3ccccc3)CC2)o1	-36
CCC(=O)Nc1cccc(C(=O)/C=C/c2ccc(F)cc2)c1	-69.1
N#Cc1nc(-c2ccccc2Cl)oc1N1CCN(C(=O)c2ccco2)CC1	-9.47
CCC(=O)c1ccc(N2CCCCC2)c(F)c1	8.26
CC1CCC(C(C)C)C(OC(=O)COC(=O)c2ccccc2N)C1 (stereo not shown)	9.64
COc1ccccc1-c1coc2c(CN3CCN(CCO)CC3)c(O)ccc2c1=O	17.7
Cc1ccc(S(=O)(=O)NCc2n[nH]c(=S)n2C)cc1	21
CCN(CC)CCSc1nnc2c3ccccc3n(CCc3ccccc3)c2n1	-75.3
COc1cc([N+](=O)[O-])ccc1NC(=O)NCC1CCN(Cc2ccc(Cl)cc2)CC1	-60.9
C/C(=N/N1CCN(Cc2cccc3ccccc23)CC1)c1cccnc1	-50.1
Cl.OC(COCc1ccccc1)CN1CCCCC1 (stereo not shown)	6.73
COc1cc(NS(=O)(=O)c2ccc(NC(=S)NC(=O)c3ccc(F)cc3)cc2)nc(OC)n1	3.73
Cc1ccc(-n2c(CC#N)n[nH]c2=S)c(C)c1	3.3
O=C(CCN1CCCC1=O)NC1CCCc2c1cnn2-c1ccc(F)cc1F (stereo not shown)	-2.54

Structure (SMILES)	hERG current change (%, negative = inhibition) at 10uM [%]
COc1ccc(S(=O)(=O)Nc2nc3ccccc3nc2NCC2CCCO2)cc1 (stereo not shown)	5.29
NC(N)=NCCCC(NC(=O)c1ccccc1)C(=O)Nc1ccc2ccccc2c1 (stereo not shown)	12.5
O=C(COc1ccc(Br)cc1CNC1CCCCC1)NCCc1ccccc1	-77
CCOc1ccc(-c2c(C)n(-c3ccc(OCC)cc3)c3[n+]2CCCCC3)cc1.[O-][Cl+3]([O-])([O-])[O-]	-77.7
Cc1sc2ncnc(Nc3ccccc3)c2c1C	2.79
CSc1ccc(CNC(=O)C2Cc3cc(S(=O)(=O)N4CCCC4)ccc3N2C(C)=O)cc1 (stereo not shown)	-38.2
O=C(CN1Cc2ccccc2C1=O)Nc1ccc2c(c1)OCCO2	3.26
O=C(/C=C/c1cccc([N+](=O)[O-])c1)NC1CC2CCC1C2 (stereo not shown)	-24.7
O=C(Nc1ccccc1)c1ccc(S(=O)(=O)NCc2ccco2)cc1	-11.6
COc1ccc(CNc2ncc(-c3ccc(F)cc3)n2C)cc1OC.O=C(O)C(=O)O	-65.2
CC(C)n1ncc2c(C(=O)N3CCN(Cc4ccc(Br)s4)CC3)cc(C3CC3)nc21	-4.36
O=C(c1sc2ccccc2c1Cl)N1CCN(c2ncccn2)CC1	-9.78
O=C(COc1ccc(F)cc1Cl)Nc1ccc(N2CCOCC2)cc1N1CCOCC1	-10.2
N#C/C(=C\c1cccnc1)c1ccccc1[N+](=O)[O-]	4.04
Cl.O=C(CCCN1CCC(c2ccccc2)C1)c1ccc2c(c1)OCCO2 (stereo not shown)	-70.3
COc1cc2ncnc(NCc3ccc(Cl)cc3)c2cc1OC	-31.2
N#Cc1nc(COc2ccccc2)oc1NCCCn1ccnc1	-50
O=C(c1ccc(Cl)cc1)N1CCC2(CC1)OCCO2	13.2
Br.C=CCn1c(=N)n(CC(=O)c2ccc(Br)s2)c2ccccc21	-58.6
O=C(Nc1ccc2c(c1)OCO2)c1cnn2c(C(F)(F)F)cc(-c3ccco3)nc12	2.24
COc1ccc2nc(NC(=O)C3CC(=O)N(c4ccccc4)C3)sc2c1 (stereo not shown)	-51.7
Cc1c(C)c2ccc(OCC(=O)NCCCn3ccnc3)c(C)c2oc1=O	-32.7
